Only some compounds are listed: those with a hit (about 17% of all), similar ones and a draw of the others.
HepG2 tox = kills HepG2 cells in TGF-b inhibitor counter-screen. HepG2 CAGA-GFP viability, ATP luminescence, 18 h. Potency, µM (doses to about 46.1 µM), for the others: at the highest dose activity change, negative = cytotoxicity, usual class: cytotoxic. 410,000 compounds, 0.76% hits. AID 588856
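CellTiter-Glo luminescence gave cytotoxicity after 18 hours at 37 degrees C. The cells were HepG2 CAGA-GFP in 1% FBS DMEM, stimulated with 500 pg/mL TGF-beta after compound addition. %Activity was normalised to no-cell wells (complete cell-killing) and DMSO (no toxicity), and curves were fitted and classified.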
TDP1 cell CPT = DT40-hTDP1 cell growth loss with CPT | 420,000 compounds, 12% hits | Potency, µM (series often up to 46.2 µM), for inactives: top-dose activity change, negative = growth inhibition, most hits filed as inhibitors | chicken DT40 Tdp1-/-;hTDP1 cells + 20 nM CPT, ATP luminescence, 48 h; note: % is set by controls: 0 for no effect and ±100 for the full control effect; nearly all actives have a fitted effect of over 55% in size
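Chicken DT40 Tdp1-/- cells complemented with human TDP1, 400 cells/well, exposed to compounds plus 20 nM camptothecin for at least 48 h at 37 C; viability read as ATP content by CellTiter-Glo luminescence.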
S2 tox = viability counter-screen for ATXN expression inhibitors | AID 651635 | S2 cells (HEK-293 line with an ATXN2-luciferase reporter) viability, CellTiter-Fluor protease fluorescence, 24 h | Potency, µM (doses to about 56.7 µM), actives largely listed as cytotoxic | 400,000 compounds, 0.49% hits; note: nearly all actives have a fitted effect of over 40% in size
TGFb SMAD3 inh = inhibitors of TGF-b signaling; AID 588855; 410,000 compounds, 1.2% hits; Potency, µM (titrated, usually from 46.1 µM), for inactives: top-dose activity, negative = inhibition, most hits filed as inhibitors; HepG2 CAGA-GFP TGF-b/SMAD3 reporter, GFP fluorescence, 18 h; TGF-beta stimulated, 500 pg/mL final; note: % is set by controls: 0 for no effect and ±100 for the full control effect; nearly all actives have a fitted effect of over 65% in size
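HEPG2 CAGA-GFP cells (1000/well, DMEM with 1% FBS) were pre-incubated 2 h at 37 degrees C, given compound by pin tool, then stimulated with TGF-beta at 500 pg/mL final for 18 h before per-cell GFP fluorescence imaging.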
TDP1 cell noCPT = qHTS for Inhibitors of human tyrosyl-DNA phosphodiesterase 1 (TDP1): qHTS in cells in absence of CPT; 420,000 compounds, 15% hits; Potency, µM (top dose mostly 46.2 µM), for the others: at the top dose activity change, negative = growth inhibition, usual class: inhibitors; AID 686978, 2013; DT40 Tdp1-/- hTDP1 cells, no CPT, ATP luminescence, 48 h; note: % is set by controls: 0 for no effect and ±100 for the full control effect; nearly all actives have a fitted effect of over 55% in size
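Seeded 400 DT40-hTDP1 cells/well (vehicle DMSO, no 20 nM CPT); pinned compounds; ≥48 hr at 37 °C; CellTiter-Glo luminescence as viability measure.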
ATXN2 expr inh = reduces ATXN2 reporter expression in HEK-293 cells. HEK-293 ATXN2-luciferase reporter, luminescence, 24 h. 360,000 compounds, 0.72% hits. AID 1745845. Potency, µM (doses to about 57 µM), for the others: top-dose activity change, negative = inhibition, hits mostly inhibitors; note: % is set by controls: 0 for no effect and ±100 for the full control effect; nearly all actives have a fitted effect of over 55% in size
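qHTS (up to 57 uM final) was run with 24 h compound exposure of reporter cells at 37 °C. Each well was multiplexed: SteadyGlo luminescence measured ATXN2-luciferase expression after a fluorogenic Gly-Phe-AFC viability readout (25 uM final).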
The depositor's hits bear a star; i = inactive; ? = inconclusive; / = no result shown; [ ] = dose if it differs, or a comment. Calls come from the whole dose curve; as a rule, active = well fitted curve in the direction sought with a large enough effect; inconclusive = small, poorly fitted or top-dose-only effect, or another doubt; inactive = no such curve, though single readings can be large; an effect the other way counts as inactive or inconclusive. Potency is the fitted concentration of half-maximal effect.

SMILES	HepG2 tox	TDP1 cell CPT	S2 tox	TGFb SMAD3 inh	TDP1 cell noCPT	ATXN2 expr inh
CCc1ccc(NC(=O)N2CCN(c3nnc(C)c4c(C)n(-c5ccc(Cl)cc5)nc34)CC2)cc1	3.6%	?	i	-2.6%	23.1µM*	?
Cc1cc(NCc2ccccc2)c2ccccc2n1	-37.2%	20.6µM*	i	?	20.6µM*	?
CCCCCC1CCC(c2ccc(/C(N)=N/O)cc2)CC1 (stereo unspecified)	5.4%	14.6µM*	?	5.9%	8.2µM*	/
COCOCCn1cc(CN2CCS(=O)(=O)N(Cc3ccc(-c4ccncc4)cc3)C(C)C2=O)nn1 (stereo unspecified)	-4.0%	-18.3%	i	-3.0%	-16.0%	-3.7%
NC(=O)c1csc(C2OC(CO)C(O)C2O)n1 (stereo unspecified)	/	0.0461µM*	i	/	0.0259µM*	24.0%
Cc1cccc(C)c1NC(=O)Cn1c(=O)cc(C)c2c(C)nn(-c3cccc(Cl)c3C)c21	5.1%	-25.6%	?	15.9%	-29.1%	-2.2%
COc1ccc(NC(=O)CSC2=Nc3ccccc3C3=NC(CCC(=O)NC4CCCCC4)C(=O)N23)cc1Cl (stereo unspecified)	4.6%	?	i	-7.2%	23.1µM*	10.1%
CCN1C(=O)[C@H]2[C@@H](c3ccc(-c4cccc(Cl)c4)cc3)N3CCCC[C@@]3(C(=O)OC)[C@H]2C1=O	-19.1%	?	i	?	?	-4.1%
CCCCCCN1CCN(C2CN(Cc3ccc(C)cc3)S(=O)(=O)C2)CC1 (stereo unspecified)	-35.4%	23.1µM*	i	?	?	-4.4%
COc1ccccc1NS(=O)(=O)c1cc(C(=O)Nc2ccc(S(=O)(=O)Nc3onc(C)c3C)cc2)ccc1C	-26.3%	-5.3%	i	?	-17.5%	-19.3%
CCc1cccc(C)c1NC(=O)CN1C(=O)c2c(c3ccccc3n2C)C1c1ccc(OC)cc1 (stereo unspecified)	-21.0%	?	/	?	29.1µM*	/
O=C(c1ccco1)N1CCC(c2nc3c(nnn3Cc3ccccc3Cl)c(=O)[nH]2)CC1	3.9%	?	i	-0.1%	?	5.8%
O=C1C2C(c3cccc(/C=C/c4ccccc4)c3)CC=CC2C(c2ccc3ccccc3c2)N1Cc1ccccc1 (stereo unspecified)	-1.9%	?	i	?	16.4µM*	20.1%
Cc1ccn2c(Nc3ccc(F)cc3)c(-c3ccc(C)o3)nc2c1	-12.1%	16.4µM*	i	?	?	14.4%
NNC(=O)CCN(Cc1ccco1)S(=O)(=O)c1ccc(Cl)cc1	33.1%	-1.8%	i	0.0%	-4.0%	-13.0%
Cc1ccc(-n2[nH]c(C)c(C=Nc3cc(C)ccn3)c2=O)cc1	-76.5%	?	i	-4.0%	?	-6.7%
Cc1ccc(NC(=O)c2ccc([N+](=O)[O-])o2)cc1C	-38.8%	25.9µM*	?	?	10.3µM*	-10.8%
O=C(COc1cccc(C(F)(F)F)c1)Nc1ccc(S(=O)(=O)N2CCCC2)cc1	-20.7%	23.1µM*	i	-8.6%	?	-2.3%
C=CCOc1c(CNn2nnnc2N)cccc1OC	1.7%	-6.4%	i	-14.0%	-10.6%	1.4%
CC(=NNC(N)=S)c1ccc2cc3c(cc2c1)OCO3	-92.0%	23.1µM*	?	?	10.3µM*	/
Cc1nc(N2CCCC2)ncc1C(=O)Nc1ccccc1	-4.1%	-28.3%	i	8.1%	-10.4%	-2.4%
COc1ccc(CNc2ccnc(-c3ccccc3CN(C)C)n2)c(OC)c1	/	?	/	/	14.6µM*	/
C=CCNC(=O)/C(C#N)=C/c1c(N2CCN(c3cccc(Cl)c3)CC2)nc2c(C)cccn2c1=O	-21.9%	?	/	-24.0%	?	-18.7%

Screening data from PubChem BioAssay.
